Laboratory results taken from PubChem BioAssay AID1018 (Sanford-Burnham Center for Chemical Genomics, 2008).
Out of some 200,000 compounds screened, about 15 (0.007%) were called active. This excerpt belongs to a sample that is enriched for actives. Values without a mark were called inactive. Cut-off read from the data, not from the text of the source: active = displacement above about 50%; inactive = the rest.

target: E3 ubiquitin-protein ligase XIAP (Homo sapiens) (UniProt P98170); test: XIAP antagonists, biochemical, IAP family, fluorescence polarization (AID 1018); details: XIAP BIR domain, fluorescence polarization peptide displacement; at 20 µM; active compounds read high
Sequence (P98170 whole entry, looked up, the tested form may be a part): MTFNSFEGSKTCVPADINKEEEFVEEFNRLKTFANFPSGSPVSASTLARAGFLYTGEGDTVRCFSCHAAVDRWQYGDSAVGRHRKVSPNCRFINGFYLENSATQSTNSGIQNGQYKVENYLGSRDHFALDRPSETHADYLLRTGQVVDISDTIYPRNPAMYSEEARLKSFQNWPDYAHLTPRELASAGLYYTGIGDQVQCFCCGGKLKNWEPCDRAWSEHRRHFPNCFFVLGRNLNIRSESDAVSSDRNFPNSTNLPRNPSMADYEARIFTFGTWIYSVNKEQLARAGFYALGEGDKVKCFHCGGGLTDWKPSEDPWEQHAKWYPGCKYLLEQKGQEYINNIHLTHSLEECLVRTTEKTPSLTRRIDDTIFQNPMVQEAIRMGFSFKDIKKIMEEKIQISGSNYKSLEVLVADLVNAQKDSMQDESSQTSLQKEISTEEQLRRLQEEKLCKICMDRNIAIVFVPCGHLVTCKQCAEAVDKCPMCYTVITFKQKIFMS

| SMILES | displacement |
| --- | --- |
| CC(=O)COc1cc(C)cc2oc(=O)c(C)c(C)c12 | 61.1% (active) |
| O=C(c1ccc(F)cc1)N1CCCCC(Sc2nnnn2-c2ccccc2)C1=O (centres undefined) | -21.1% |
| CCN1/C(=C/c2ccc3cc(C)ccc3[n+]2C)Sc2ccc3sccc3c21 | 72.1% (active) |
| COc1ccc(NC(=O)c2cc(OC)c(OC)cc2OC)c(S(=O)(=O)N2CCOCC2)c1 | -3.3% |
| CC(/C=C1\SC(=S)N(NC(=O)c2ccccc2C)C1=O)=C\c1ccccc1 | -1.8% |
| O=C1c2ccccc2-c2onc3ccc(NCCCn4ccnc4)c1c23 | 70.1% (active) |
| CC(C)Cn1c2c(c(O)c(C(=O)Nc3ccc(F)cc3)c1=O)CCCC2 | 0.5% |
| CCCc1cc(-c2n[nH]c(=S)n2CC)cs1 | -5.7% |
| COc1ccccc1N(C)S(=O)(=O)c1ccc(C(=O)Nc2ccc3nc(C)sc3c2)cc1 | 1.3% |
| Cc1ccc(NC(=O)c2ccc(Cl)nc2)cc1 | -3.5% |
| CC(=O)OCCNc1cc(N2CCN(C)CC2)c2noc3c2c1C(=O)c1ccccc1-3 | -1.6% |
| CCC(Oc1ccccc1)C(=O)N1CC(C)CC(C)C1 (centres undefined) | 2.4% |
| S=C(Nc1ccc(Cl)cc1)N1CCN(C2CCCCC2)CC1 | -3.9% |
| Cc1ccc(C)c(NC(=S)N(C)CCO)c1 | -3.7% |
| O=C(O)CCCNc1cc(N2CCC3(CC2)OCCO3)c2noc3c2c1C(=O)c1ccccc1-3 | 87.1% (active) |
| CCCCCC(=O)N1CCN(CCN=CC2=C(O)CC(c3ccc(OC)c(OC)c3)CC2=O)CC1 (centres undefined) | -3.4% |
| Cc1cc(OCC(=O)C(C)(C)C)c2c(C)c(C)c(=O)oc2c1 | -1.7% |
| O=C(c1ccc2c(=O)n(C3CCCC3)c(=S)[nH]c2c1)N1CCCCCC1 | 68.1% (active) |
| O=[N+]([O-])c1c(NCCO)cc(N2CCC3(CC2)OCCO3)c2nonc12 | -5.3% |
| O=C(NC1CCCC1)C(c1ccncc1)N(Cc1ccco1)C(=O)c1ccc(-c2ccccc2)[nH]1 (centres undefined) | -0.5% |
| CC1CN(CC(O)COC(c2ccccc2)c2ccccc2)CC(C)O1 (centres undefined) | -4.7% |
| CN1CCN(C2CCCCCC2)CC1 | -7.6% |
| COc1ccc(CN2C(=O)c3cccnc3C2Nc2cc(Cl)c(OC)cc2OC)cc1 (centres undefined) | 9.6% |
| COc1ccc(NC(=O)OCCN2CCN(Cc3ccccc3)CCC2=O)cc1 | -8% |

| SMILES | displacement |
| --- | --- |
| Cc1ccc(NC(=O)c2ccc(-n3cncn3)c([N+](=O)[O-])c2)cc1 | -3.6% |
| COc1ccc(NC(=O)CSc2nnc(NC(=O)c3ccccc3C(=O)O)s2)cc1 | -4.3% |
| CC1CCCN(C(=O)c2ccc3c(=O)n(C4CCCC4)c(=S)[nH]c3c2)C1 (centres undefined) | -8.7% |
| CCC(C)(C(=O)NC1CCCC1)N(Cc1cccs1)C(=O)c1ccc2c(c1)OCO2 (centres undefined) | -5.3% |
| CCN1/C(=C/c2ccc3cc(C)ccc3[n+]2CC)Sc2ccccc21 | -5.1% |
| CCCNC(=O)C12CCC(C)(c3nc4cc(C)c(C)cc4nc31)C2(C)C (centres undefined) | -3% |
| Fc1cccc(CSc2nc3ccncc3[nH]2)c1 | -5.3% |
| O=C(COC(=O)c1ccc[n+]([O-])c1)Nc1c(Br)cc([N+](=O)[O-])cc1Br | -4.5% |
| CCOC(=O)Nc1ccc(OC)cc1S(=O)(=O)N1CCCCC1 | -2.5% |
| Cc1ccc(C(NC(N)=O)c2ccccc2C)cc1 (centres undefined) | -1.9% |
| O=C(NCCCO)c1ccc(CSc2nc3ccccc3[nH]2)cc1 | -4% |
| Cc1c(C(=O)C(=O)NCC2CCCO2)c2ccccc2n1C (centres undefined) | -2.9% |
| O=C(COc1cccc(NC(=O)c2cccc([N+](=O)[O-])c2)c1)c1ccc(Br)cc1 | -6.2% |
| CCC(/C=N/NC(=O)C(=O)N/N=C/C(CC)CC)CC | -0.2% |
| CCc1ccc(C(=O)COC(=O)CNC(=O)c2ccc(N3C(=O)c4ccccc4C3=O)cc2)cc1 | -2.7% |
| Cc1cc(C(=O)NCc2ccc(C(=O)O)o2)c(C)o1 | -8.1% |
| CCCCOC(=O)Nc1ccc(OC)cc1S(=O)(=O)N1CCOCC1 | 58.7% (active) |
| O=C(CN1CCc2ccccc2C1)Nc1ccc(F)cc1F | -0.5% |
| O=C(COc1ccc(Cl)cc1[N+](=O)[O-])N/N=C/c1cccs1 | -10.2% |
| O=C1c2ccccc2-c2onc3ccc(N4CCCC4)c1c23 | -14.9% |
| CC(=O)Nc1ccc(NC(=O)C(C)c2cccc(C(=O)c3ccccc3)c2)cc1 (centres undefined) | 2.4% |
| CCOC(=O)c1c(-c2ccccc2)oc2ccc(O)c(CN3CCN(C)CC3)c12 | -5.2% |
| COc1cc(OC)c(C(=O)NCC(c2cccs2)N(C)C)cc1OC (centres undefined) | -4.3% |
| COCCNC(=O)CCSCc1ccccc1F | -1.3% |

| SMILES | displacement |
| --- | --- |
| CCN(CC)S(=O)(=O)c1ccc(C)c(NC(=O)COC(=O)CNC(=O)c2ccc(C(C)(C)C)cc2)c1 | -10.4% |
| C=CCSc1nnc(-c2ccccc2NC(=O)CC)c(=O)[nH]1 | -1.1% |
| CCOc1ccccc1NC(=O)c1nc[nH]c1C(=O)Nc1ccccc1OCC | -4.1% |
| CCNc1ccc2noc3c2c1C(=O)c1ccccc1-3 | -8.9% |
| Cc1cc(=O)[nH]c(S/C=C/c2ccccc2)n1 | 0.7% |
| CCOC(=O)c1c(-c2ccc(C)o2)csc1NC(=O)CSc1nnnn1-c1ccccc1 | -8.2% |
| O=C(O)CCCc1nc(-c2ccccc2)no1 | -1.3% |
| COc1ccccc1CCc1nnc(CCC(=O)NCCCOc2cccnc2)o1 | -4.3% |
| O=C(COC(=O)c1cccc(S(=O)(=O)N2CCc3ccccc32)c1)Nc1ccc(Cl)cn1 | -4.3% |
| CC1(C)NC(C)(C)c2nonc2/C1=N\O | -3.8% |
| N#Cc1nc(COc2ccccc2)oc1N1CCN(Cc2ccccc2)CC1 | 0.7% |
| O=C(CCCC(=O)OCC(Cl)=C(Cl)Cl)Nc1cccc(F)c1 | -3.5% |
| O=C(O)CCCc1nc(-c2ccc(Cl)cc2)no1 | 70.8% (active) |
| CC(=O)C(C)Oc1cc(C)cc2oc(=O)c(C)c(C)c12 (centres undefined) | -5.9% |
| CCOC(=O)C1=C(C)NC(=NC)SC1c1ccccc1 (centres undefined) | -5% |
| CCN(CC)CCNC(=O)/C(=C/c1cn(CC)c2ccccc12)NC(=O)c1cc(OC)c(OC)c(OC)c1 | -5.1% |
| CCc1c(C)nc2c(Br)cccc2c1SCCC#N | -0.5% |
| CCOC(=O)N1CCN(c2cc(NCCO)c([N+](=O)[O-])c3nonc23)CC1 | -2.9% |
| Cc1c(N)cccc1-n1cnnn1 | -4% |
| COC(=O)c1cn(NC(=O)c2ccc3c(c2)OCO3)c(=O)c2ccccc12 | -3.5% |
| CCOC(=O)c1c(C)[nH]c(C)c1C(=O)CSc1nnc(-c2ccncc2)n1C | -0.3% |
| CC1=C(C(=O)Nc2ccccc2)C(c2ccccc2[N+](=O)[O-])NC(=O)N1 (centres undefined) | -1.5% |
| Fc1cccc(Cn2cc(C(=S)N3CCOCC3)c3ccccc32)c1 | -4.3% |
| CN(C)C(CNC(=O)Cc1cccc(C(F)(F)F)c1)c1ccco1 (centres undefined) | -10.8% |

| SMILES | displacement |
| --- | --- |
| O=C(/C=C/c1ccco1)NCC(=O)N/N=C/c1ccccc1[N+](=O)[O-] | -3.9% |
| CCOC(=O)c1ccc(NC(=O)N2CCN(CCc3ccccc3)CC2)cc1 | -8.1% |
| CCCc1cc(=O)[nH]c(SCC(=O)N(CC)C2CCS(=O)(=O)C2)n1 (centres undefined) | -4.4% |
| CN(C)CCNC(=O)c1ccccc1 | -5.4% |
| Cc1sc(N)c(C#N)c1C | -1.2% |
| CC(=O)Nc1cc(C)c(S(C)(=O)=O)c(C)c1 | -8.9% |
| Cc1cc(C(F)(F)F)nn1CC(=O)N(C)c1ccccc1 | -1.9% |
| O=C(CN1CCOCC1)N1CCN(S(=O)(=O)c2ccccc2)C1c1ccccc1 (centres undefined) | -3.4% |
| O=C(O)C(Cc1ccccc1)N1Cc2ccccc2C1=O (centres undefined) | -8.8% |
| CCN1CCN(C(=S)Nc2cc(S(=O)(=O)N(CC)CC)ccc2C)CC1 | -2.7% |
| COc1ccc(C(=O)NC(=S)N2CC(C)OC(C)C2)cc1OC (centres undefined) | -1.8% |
| Cc1cc(F)ccc1N1CCC(N2CCN(C(C)C)C(CCO)C2)CC1 (centres undefined) | -1.1% |
| CS(=O)(=O)N(CC(=O)Nc1ccc2c(c1)OCO2)c1ccccc1 | 0.9% |
| S=c1[nH]nc(CN2CCCCC2)n1-c1ccc(Cl)cc1 | -9.6% |
| Cc1ccc(S(=O)(=O)N2CCOCC2)cc1NC(=O)COC(=O)c1ccccc1OCc1c(C)noc1C | 0.2% |
| CC(=O)Nc1cccc(NC(=O)Nc2cccc(Cl)c2C)c1 | -2.6% |
| Cc1cccc(S(=O)(=O)NCC2CCCO2)c1 (centres undefined) | -6.3% |
| Cc1ccc(Sc2nc(C)cc(C)c2S(C)(=O)=O)cc1 | -4.9% |
| CCOC(=O)N1CCC(N2Cc3cccc(C(=O)Nc4ccc(OC)c(OC)c4)c3C2=O)CC1 | 1.9% |
| CC(=C/c1ccc(C(C)C)cc1)/C=N/NC(=O)c1ccncc1 | -6.3% |
| CC(C)Oc1cccc(C(=O)C2CCCN(Cc3ccc4nonc4c3)C2)c1 (centres undefined) | -5.9% |
| CCC(C(=O)O/N=C(\N)c1ccc(Cl)cc1)c1ccccc1 (centres undefined) | -3.6% |
